We go through two compounds from PubChem BioAssay AID2284199 (EPA ToxCast).

Activity calls are given as the source filed them. Rule for the calls: active = hit-call score of the fitted dose curve at least 0.9, where 1 is the maximum; inactive = score below 0.9.

For this test, the target named is rat Vesicular Monoamine Transporter (VMAT2), Slc18a2 (gene 25549) (UniProt Q01827). The test is described as follows: ERF_TW_TR_rSLC18A2: Eurofins (ERF) Radioligand Binding LeadHunter Assay for rat Vesicular Monoamine Transporter (VMAT2) Antagonism. Here is the method: ERF_TW_TR_rSLC18A2 is a biochemical, single-readout assay that uses extracted gene-proteins in a cell-free assay. Measurements were taken 0.5 hour after chemical dosing in a 96-well plate. See VMAT2 Rat Vesicular Monoamine Transporter Binding (Antagonist Radioligand) Assay, Panlabs.ERF_TW_TR_rSLC18A2 is an assay component calculated from the ERF_TW_TR_rSLC18A2 assay. It is designed to measure radioligand binding using a type of binding reporter as detected by scintillation counting with radiometry technology.Data from the assay component ERF_TW_TR_rSLC18A2 was analyzed at the assay endpoint, ERF_TW_TR_rSLC18A2, in the positive analysis fitting direction relative to DMSO as the negative control and baseline of activity. Using a type of binding reporter, loss-of-signal activity can be used to understand changes in transporter binding as they relate to gene SLC18A2. To generalize the intended target to other relatable targets, this assay endpoint is annotated to the transporter intended target family, where the subfamily is vesicular transporter.
Sequence of rat Vesicular Monoamine Transporter (VMAT2), Slc18a2 (gene 25549) (Q01827 whole entry, looked up): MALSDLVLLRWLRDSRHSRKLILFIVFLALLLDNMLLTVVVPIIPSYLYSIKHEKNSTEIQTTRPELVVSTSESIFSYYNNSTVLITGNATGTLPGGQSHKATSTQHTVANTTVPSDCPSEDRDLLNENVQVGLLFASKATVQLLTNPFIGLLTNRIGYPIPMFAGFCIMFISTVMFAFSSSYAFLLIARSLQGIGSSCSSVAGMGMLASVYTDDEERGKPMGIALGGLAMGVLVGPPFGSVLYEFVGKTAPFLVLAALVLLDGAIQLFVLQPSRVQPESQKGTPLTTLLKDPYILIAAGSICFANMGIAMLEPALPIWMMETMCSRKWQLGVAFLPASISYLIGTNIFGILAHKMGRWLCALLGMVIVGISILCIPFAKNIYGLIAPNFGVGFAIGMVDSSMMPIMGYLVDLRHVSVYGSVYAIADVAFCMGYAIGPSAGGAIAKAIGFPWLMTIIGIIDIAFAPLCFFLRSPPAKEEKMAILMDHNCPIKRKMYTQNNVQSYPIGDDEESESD
This assay measures binding of [3H]Dihydrotetrabenazine to sites associated with the vesicular monoamine uptake transporter. […] Membranes are filtered and washed, the filters are then counted to determine [3H]Dihydrotetrabenazine specifically bound. […]
The term AC50 denotes the midpoint of the concentration-response curve, whichever way the signal moves. For `COc1cc(CCC(=O)CC(=O)CCc2ccc(O)c(OC)c2)ccc1O`, the AC50 was 5000 nM (active). With `O=C(/C=C/c1ccc(O)cc1)CC(=O)/C=C/c1ccc(O)cc1`, the half-maximal activity concentration (AC50) was 283 nM (active).
